The values that follow come from PubChem BioAssay.

The nature of assay [1]: yeast TOR pathway RPL19A-GFP modulators, primary screen, cell-based, S. cerevisiae, multiplex flow cytometry (AID 1862; in the data active = percent of DMSO control GFP below about 86%;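 note: lower values mimic rapamycin by blocking the RPL19A rise seen in DMSO cells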). To be noted: S. cerevisiae RPL19A-GFP strain, flow cytometry fluorescence, 3 h; at 10 µM; stronger effect = lower value. In general terms: Flow cytometry measures light scatter and fluorescence of single cells or particles in a stream.
Assay [2] can be described thus: modulators of MEP2-GFP levels in yeast, primary screen, S. cerevisiae, multiplex flow cytometry (AID 1867;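 active = GFP response, as percent of the DMSO control, above the screen-wide mean plus 3 SD, about 139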;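 note: median GFP channel fluorescence of barcode-gated MEP2-GFP cells measured by flow cytometry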). Conditions: S. cerevisiae MEP2-GFP strain, 3 h, at 10 µM, stronger effect = higher value, 100% means same as DMSO wells.
The nature of assay [3]: modulators of CIT2-GFP expression in yeast, primary screen, S. cerevisiae, GFP fusion, multiplex flow cytometry (AID 1870;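 active = percent response above a set limit, the screen-wide mean plus 3 SD, cut at about 130% in these data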;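 note: barcoded CIT2-GFP strain pooled with four other GFP strains with rapamycin as positive control; median GFP fluorescence per well over plate mean of DMSO wells so 100% = DMSO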). Conditions: 3 h, at 10 µM, stronger effect = higher value.
Assay [4] is described as follows: modulators of LAP4-GFP expression in yeast, primary screen, S. cerevisiae, multiplex flow cytometry (AID 1873;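 active = GFP signal, as percent of the solvent control, above the screen mean plus 3 SD, about 149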). To be noted: 3 h, at 10 µM, stronger effect = higher value.
A short description of assay [5]: modulators of AGP1-GFP expression in yeast TOR pathway, primary screen, cell-based, multiplex flow cytometry, S. cerevisiae (AID 1887;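 active = GFP signal above the screen-wide mean plus 3 SD, that is over about 124.5% of the solvent control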;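 note: AGP1-GFP fusion strain of S. cerevisiae within a five-strain barcoded multiplex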). To be noted: 3 h, at 10 µM, stronger effect = higher value.
Assay [6] in a line: inhibitors of CD8+ T cell-vesicle binding, pilot screen, LFA-1/ICAM-1 modulator project, MLPCN validation set, flow cytometry (AID 2523;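 active = response below a set limit, under 55% cells CD8-positive and vesicle-bound, and CD8 cells' 90th-percentile brightness under 279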;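 for vesicle binding response: mean PE anti-B7-1 fluorescence of CD8+ cells relative to row control; 100% = QL9-loaded vesicles with DMSO vehicle in the same plate row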). Conditions: 2C mouse CD8+ T cells, at 7 µM, stronger effect = lower value; double positive events: measured here: CD8+/vesicle+ event percentage.
Assay [7] concerns the target Integrin beta-1 (Homo sapiens) + Integrin alpha-4 (Homo sapiens) (UniProt P13612+P05556). The experiment in a line: inhibition of HUTS-21 binding to VLA-4, pilot screen, VLA-4 allosteric modulator project, U937 cells, HUTS-21 mAb, flow cytometry, validation set (AID 2674;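 active = inhibition above 50%, about 3 SD of the validation set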;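 note: antibody binding induced by the VLA-4 ligand LDV present at three times its Kd; 0% = LDV ligand with antibody and no compound and 100% = antibody without LDV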). Conditions: HUTS-21 LIBS mAb binding, at 6.7 µM, stronger effect = higher value, binding induced by LDV ligand.

The nature of assay [8]: superoxide lowering in aged yeast cells, pilot screen, validation compound set (AID 2706;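 active = superoxide response below 65% of plate, a cut near 3 SD across the whole screen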;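 note: yeast exposed to compound for one week at 30 degrees C before staining; 100% = mean of all compound wells on the same plate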). To be noted: S. cerevisiae aging, superoxide DHE fluorescence; at 10 µM; stronger effect = lower value.
The target in assay [9] is Beta-adrenergic receptor kinase 1 (Homo sapiens) (UniProt P25098). Kind of assay: GRK2 binders displacing RNA aptamer, biochemical, validation, human GRK2, bead flow cytometry (AID 488806;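 active = aptamer binding inhibition above 30%, about 3 SD of noise from non-fluorescent compounds; inactive = inhibition at or below 30%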). To be noted: bead-bound GRK2, FAM-aptamer displacement, at 10 µM, stronger effect = higher value.
Beta-adrenergic receptor kinase 1 (Homo sapiens), sequence (P25098 whole entry, looked up): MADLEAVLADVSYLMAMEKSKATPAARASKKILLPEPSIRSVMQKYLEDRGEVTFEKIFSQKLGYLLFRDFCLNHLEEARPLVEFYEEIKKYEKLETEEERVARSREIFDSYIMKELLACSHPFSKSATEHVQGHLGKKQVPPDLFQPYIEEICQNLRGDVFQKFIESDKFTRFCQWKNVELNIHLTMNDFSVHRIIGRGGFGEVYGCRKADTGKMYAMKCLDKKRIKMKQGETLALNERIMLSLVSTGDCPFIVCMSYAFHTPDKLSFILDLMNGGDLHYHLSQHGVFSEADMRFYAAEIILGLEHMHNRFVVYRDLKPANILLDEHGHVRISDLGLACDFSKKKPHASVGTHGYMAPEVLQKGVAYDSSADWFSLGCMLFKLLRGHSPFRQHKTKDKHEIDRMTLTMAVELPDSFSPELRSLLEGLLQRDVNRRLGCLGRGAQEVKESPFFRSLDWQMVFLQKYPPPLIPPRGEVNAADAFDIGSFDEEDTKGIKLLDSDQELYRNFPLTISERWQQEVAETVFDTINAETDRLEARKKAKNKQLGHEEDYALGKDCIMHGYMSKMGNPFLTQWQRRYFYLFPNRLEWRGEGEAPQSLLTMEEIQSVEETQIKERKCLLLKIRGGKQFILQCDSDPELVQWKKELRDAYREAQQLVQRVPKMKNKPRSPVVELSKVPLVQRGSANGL
In assay [10] the target is Beta-2 adrenergic receptor (Homo sapiens) (UniProt P07550). Kind of assay: beta2AR agonists driving receptor internalization, pilot screen, cell-based, FAP fluorogen, flow cytometry, validation set (AID 504459;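 active = percent response above 42, roughly 3 SD of non-fluorescent test compounds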;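 note: agonist-driven loss of surface beta2AR via internalization measured by FAP dye flow cytometry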). Conditions: Am2.2-beta2AR cells, FAP surface receptor flow cytometry; at 10 µM; stronger effect = higher value.
Beta-2 adrenergic receptor (Homo sapiens), sequence (P07550 whole entry, looked up): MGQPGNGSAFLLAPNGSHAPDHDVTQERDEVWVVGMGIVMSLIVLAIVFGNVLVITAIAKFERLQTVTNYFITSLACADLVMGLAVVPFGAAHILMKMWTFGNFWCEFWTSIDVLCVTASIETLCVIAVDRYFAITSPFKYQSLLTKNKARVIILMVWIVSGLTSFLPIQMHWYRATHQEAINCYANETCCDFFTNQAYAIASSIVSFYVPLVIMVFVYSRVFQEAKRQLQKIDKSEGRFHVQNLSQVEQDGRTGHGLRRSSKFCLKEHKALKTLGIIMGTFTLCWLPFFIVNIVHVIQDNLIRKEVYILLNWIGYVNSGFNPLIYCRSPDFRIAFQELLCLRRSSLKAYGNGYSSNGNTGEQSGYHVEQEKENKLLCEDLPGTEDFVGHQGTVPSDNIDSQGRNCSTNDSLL
The target in assay [11] is AP-2 complex subunit beta (Homo sapiens) (UniProt P63010). Kind of assay: inhibitors of arrestin peptide binding to AP2, pilot screen, biochemical, validation set, GST-AP2 beads, flow cytometry (AID 504541;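 active = inhibition above 54%, about 3 SD of non-fluorescent compounds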;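 note: AP2 carries R879A mutation and is captured from E. coli lysate; bead-bound FITC arrestin peptide fluorescence measuring arrestin peptide binding to AP2; 0% = DMSO wells and 100% = excess unlabeled arrestin peptide control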). To be noted: FITC arrestin peptide, at 10 µM, stronger effect = higher value, AP2 beta2 appendage fragment, R879A mutant.
AP-2 complex subunit beta (Homo sapiens), sequence (P63010 whole entry, looked up, the tested form may be a part, one chain of several): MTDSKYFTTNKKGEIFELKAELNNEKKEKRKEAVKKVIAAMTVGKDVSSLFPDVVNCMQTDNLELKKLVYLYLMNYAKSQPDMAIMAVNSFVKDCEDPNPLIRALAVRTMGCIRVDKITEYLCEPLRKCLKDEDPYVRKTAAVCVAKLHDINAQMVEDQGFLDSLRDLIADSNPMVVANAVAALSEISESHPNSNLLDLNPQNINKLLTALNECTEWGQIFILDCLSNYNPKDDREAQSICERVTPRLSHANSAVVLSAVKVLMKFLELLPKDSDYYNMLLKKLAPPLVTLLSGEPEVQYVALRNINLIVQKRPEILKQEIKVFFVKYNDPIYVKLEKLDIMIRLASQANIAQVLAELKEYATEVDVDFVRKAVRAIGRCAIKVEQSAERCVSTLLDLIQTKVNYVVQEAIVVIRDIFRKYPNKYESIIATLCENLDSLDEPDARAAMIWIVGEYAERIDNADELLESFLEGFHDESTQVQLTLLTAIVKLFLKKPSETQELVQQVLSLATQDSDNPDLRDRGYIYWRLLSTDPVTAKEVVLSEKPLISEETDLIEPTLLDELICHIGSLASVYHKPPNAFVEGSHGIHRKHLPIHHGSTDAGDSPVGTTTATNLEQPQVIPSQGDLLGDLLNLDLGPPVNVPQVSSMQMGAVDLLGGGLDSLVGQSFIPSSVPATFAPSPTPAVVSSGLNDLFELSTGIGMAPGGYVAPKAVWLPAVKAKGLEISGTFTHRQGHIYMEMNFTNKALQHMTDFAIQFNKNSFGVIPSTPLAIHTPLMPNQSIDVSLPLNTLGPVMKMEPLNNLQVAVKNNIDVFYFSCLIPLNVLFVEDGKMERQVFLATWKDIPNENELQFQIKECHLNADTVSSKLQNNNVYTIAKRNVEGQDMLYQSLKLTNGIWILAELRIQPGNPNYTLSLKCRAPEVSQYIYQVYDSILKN
Assay [12] can be described thus: yeast V-ATPase proton transport modulators, S. cerevisiae, pHLuorin, HTS validation (AID 504600; in the data active = response above about 15%;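 note: plate controls were DMSO for no effect and reference compound for full effect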). To be noted: S. cerevisiae pHLuorin cytosolic pH, at 10 µM, stronger effect = higher value.
In assay [13] the test system is anti-desmoglein-3 scFv antibody binding to human DSG3. Kind of assay: inhibitors of anti-DSG3 scFv binding to DSG3, pilot screen, biochemical, validation compound set, bead-based, flow cytometry (AID 588368;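 active = binding below the plate cutoff, the plate median minus 3 SD, with a reading above zero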;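 note: signal is the median channel fluorescence of bead-bound GFP antibody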). Conditions: Protein G beads, DSG3-Fc, scFv-GFP binding, at 10 µM, stronger effect = lower value.
Assay [14] is described as follows: inhibitors of fungal efflux pumps CDR1, CDR2, MDR1, pilot screen, validation compound set, multiplex, phenotypic (AID 588506;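 active = efflux inhibition above 0.42, the validation set average plus 4 SD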;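 note: Nile Red retained in cells so higher fluorescence means more efflux inhibition; 0 = negative control wells and 1 = enniatin B 25 µM full block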). Conditions: S. cerevisiae pump-expressing triplex, Nile Red efflux flow cytometry; at 10 µM; stronger effect = higher value; the pumps come from Candida albicans.
For assay [15], the target named is ATP-binding cassette sub-family B member 6 (Homo sapiens) (UniProt Q9NP58). The experiment in a line: ABCB6 transporter inhibitors, pilot screen, K562-ABCB6 cells, flow cytometry, validation set (AID 588550).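 Note: 0% = DMSO wells and 100% = benzethonium chloride 70 µM positive control.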 To be noted: K562-ABCB6 porphyrin accumulation, 1 h, at 10 µM, stronger effect = higher value.
ATP-binding cassette sub-family B member 6 (Homo sapiens), sequence (Q9NP58 whole entry, looked up): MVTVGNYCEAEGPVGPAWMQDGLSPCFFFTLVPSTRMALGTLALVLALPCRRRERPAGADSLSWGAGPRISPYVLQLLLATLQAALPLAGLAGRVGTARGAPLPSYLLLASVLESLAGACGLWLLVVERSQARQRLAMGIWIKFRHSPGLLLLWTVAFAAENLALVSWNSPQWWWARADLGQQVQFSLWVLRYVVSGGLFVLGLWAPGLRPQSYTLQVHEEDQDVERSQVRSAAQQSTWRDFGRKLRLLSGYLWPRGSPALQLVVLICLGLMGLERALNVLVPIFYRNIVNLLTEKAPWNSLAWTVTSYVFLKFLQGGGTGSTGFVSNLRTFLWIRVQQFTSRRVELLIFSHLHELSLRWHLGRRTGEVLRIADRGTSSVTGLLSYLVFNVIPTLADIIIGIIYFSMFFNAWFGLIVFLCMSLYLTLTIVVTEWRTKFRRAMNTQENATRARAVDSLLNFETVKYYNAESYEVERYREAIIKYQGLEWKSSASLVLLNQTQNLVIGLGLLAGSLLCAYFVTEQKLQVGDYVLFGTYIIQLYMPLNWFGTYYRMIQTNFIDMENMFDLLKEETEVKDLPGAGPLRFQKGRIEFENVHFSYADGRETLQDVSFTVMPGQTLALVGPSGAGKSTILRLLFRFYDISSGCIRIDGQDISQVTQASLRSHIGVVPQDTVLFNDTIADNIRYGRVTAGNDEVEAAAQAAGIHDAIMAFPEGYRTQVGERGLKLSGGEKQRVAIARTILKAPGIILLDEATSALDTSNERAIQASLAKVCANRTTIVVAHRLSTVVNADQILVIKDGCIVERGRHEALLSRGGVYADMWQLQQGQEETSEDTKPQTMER
Assay [16] in a line: promoters of myeloid differentiation in arrested cells, primary screen, cell-based, GFP/MAC1 double positive, flow cytometry, validation set (AID 588685;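 active = differentiation response of at least 50%, scaled between solvent and reference control, from cells with both markers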;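 note: compound exposure lasts four days before antibody staining and flow analysis; 0% = DMSO wells and 100% = 5 µM fulvestrant positive control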). To be noted: ER-HoxA9 marrow cells, stronger effect = higher value, normalized: vehicle 0, fulvestrant 100.

Results filed as inconclusive are left out. Calls of active or inactive are those of the source.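 Rule for the calls, unless noted: active = inhibition above the screen-wide mean plus 3 SD, about 51%; inactive = the rest.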

Integrin beta-1 (Homo sapiens) + Integrin alpha-4 (Homo sapiens), sequence (P05556 whole entry, looked up): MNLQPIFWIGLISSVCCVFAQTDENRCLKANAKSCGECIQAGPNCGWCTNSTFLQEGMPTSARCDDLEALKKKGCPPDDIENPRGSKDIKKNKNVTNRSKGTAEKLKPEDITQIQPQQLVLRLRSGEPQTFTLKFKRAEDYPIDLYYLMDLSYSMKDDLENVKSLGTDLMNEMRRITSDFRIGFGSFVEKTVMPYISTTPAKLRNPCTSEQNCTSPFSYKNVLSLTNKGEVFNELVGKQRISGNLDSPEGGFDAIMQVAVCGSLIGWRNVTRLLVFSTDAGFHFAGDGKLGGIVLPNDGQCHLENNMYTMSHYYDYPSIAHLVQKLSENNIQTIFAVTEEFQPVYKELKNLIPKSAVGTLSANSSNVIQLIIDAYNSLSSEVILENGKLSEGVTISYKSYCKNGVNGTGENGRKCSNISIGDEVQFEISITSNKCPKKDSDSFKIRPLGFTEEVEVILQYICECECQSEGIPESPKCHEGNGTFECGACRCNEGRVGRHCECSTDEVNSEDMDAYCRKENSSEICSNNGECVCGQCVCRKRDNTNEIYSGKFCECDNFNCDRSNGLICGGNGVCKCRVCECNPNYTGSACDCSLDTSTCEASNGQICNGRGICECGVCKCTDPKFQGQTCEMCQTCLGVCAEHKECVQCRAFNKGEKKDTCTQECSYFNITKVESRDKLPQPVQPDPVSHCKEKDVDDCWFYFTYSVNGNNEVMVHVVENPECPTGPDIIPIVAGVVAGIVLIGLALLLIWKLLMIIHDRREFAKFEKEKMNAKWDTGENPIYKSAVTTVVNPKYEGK
Integrin beta-1 (Homo sapiens) + Integrin alpha-4 (Homo sapiens), sequence (P13612 whole entry, looked up): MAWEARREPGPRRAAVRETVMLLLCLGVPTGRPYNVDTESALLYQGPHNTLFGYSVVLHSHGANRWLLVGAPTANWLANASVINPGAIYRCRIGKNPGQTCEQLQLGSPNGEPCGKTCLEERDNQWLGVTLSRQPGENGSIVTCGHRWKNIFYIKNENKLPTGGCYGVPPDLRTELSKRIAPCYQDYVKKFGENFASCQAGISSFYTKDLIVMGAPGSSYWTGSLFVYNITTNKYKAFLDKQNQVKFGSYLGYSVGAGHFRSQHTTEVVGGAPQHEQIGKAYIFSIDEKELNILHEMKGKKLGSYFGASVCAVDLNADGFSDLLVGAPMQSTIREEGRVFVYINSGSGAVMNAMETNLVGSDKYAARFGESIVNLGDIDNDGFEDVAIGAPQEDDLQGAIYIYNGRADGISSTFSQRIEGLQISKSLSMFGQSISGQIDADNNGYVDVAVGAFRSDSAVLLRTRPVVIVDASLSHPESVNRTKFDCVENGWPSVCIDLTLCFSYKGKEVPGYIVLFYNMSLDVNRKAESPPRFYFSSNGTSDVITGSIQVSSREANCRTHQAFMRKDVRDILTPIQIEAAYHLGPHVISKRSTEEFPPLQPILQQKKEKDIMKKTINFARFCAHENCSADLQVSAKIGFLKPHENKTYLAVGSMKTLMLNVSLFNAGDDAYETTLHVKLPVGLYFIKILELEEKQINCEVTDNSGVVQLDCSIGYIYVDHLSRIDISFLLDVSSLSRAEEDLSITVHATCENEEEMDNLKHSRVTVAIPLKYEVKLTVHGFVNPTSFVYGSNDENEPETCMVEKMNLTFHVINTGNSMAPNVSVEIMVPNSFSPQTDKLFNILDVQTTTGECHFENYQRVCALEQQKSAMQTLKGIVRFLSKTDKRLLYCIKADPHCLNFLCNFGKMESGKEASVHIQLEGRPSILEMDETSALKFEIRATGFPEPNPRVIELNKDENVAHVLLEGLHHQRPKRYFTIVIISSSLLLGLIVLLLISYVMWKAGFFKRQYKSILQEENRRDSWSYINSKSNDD

Consider `COc1ccccc1C(CCN(Cc1ccccc1)C(C)=O)c1ccco1` (stereo not given), for which the percent of DMSO control GFP in assay [1] was 91.5% (inactive). Also, the GFP response vs DMSO in [2] is 130% (inactive); in [4] it was 78.7% (inactive). The percent response of DMSO control in assay [3] was 103% (inactive). The GFP response, % of DMSO in assay [5] is 88% (inactive). For the same compound, the double positive events in assay [6] was 56.4%. The vesicle binding response in [6] is 145% (inactive). The inhibition is 8.4% (inactive) in assay [7], 2.58% (inactive) in [11] and 15% (inactive) in [15]. In addition, the superoxide response (% of plate) in assay [8] is 122% (inactive). The aptamer binding inhibition in assay [9] was 6% (inactive). Further, the response is -11.5% (inactive) in assay [10] and 0.45% (inactive) in assay [12]. Also, in [13], the binding (% of control) is 102% (inactive). The efflux inhibition (fraction of control) in assay [14] was 0.12 (inactive). In addition, the differentiation response in assay [16] was 1.64% (inactive).
As to `COc1ccc(C2CC(c3c(O)cc(C)oc3=O)=NCCS2)c(OC)c1` (stereo not given), the percent of DMSO control GFP in [1] was 102% (inactive). The values for the GFP response vs DMSO in assay [2] and in assay [4] were 108% (inactive) and 86.8% (inactive), respectively. Besides, the percent response of DMSO control in assay [3] is 111% (inactive). In addition, the GFP response, % of DMSO in assay [5] is 96.4% (inactive). Moreover, in assay [6], the double positive events came out at 64.5%. Moreover, the vesicle binding response in assay [6] is 818% (inactive). Besides, the inhibition is 36.9% (inactive) in assay [7], 1.7% (inactive) in assay [11] and -46% (inactive) in assay [15]. In addition, the superoxide response (% of plate) in [8] was 92% (inactive). For the same compound, in assay [9], the aptamer binding inhibition is 1% (inactive). For the same compound, the response was 19.6% (inactive) in assay [10] and 0.66% (inactive) in assay [12]. The binding (% of control) in assay [13] is 108% (inactive). The efflux inhibition (fraction of control) in [14] is 0.14 (inactive). The differentiation response in [16] was -4.64% (inactive).
As for `N=c1c[n+](N2CCOCC2)[n-]o1`, the percent of DMSO control GFP in assay [1] is 102% (inactive). Also, the figures for the GFP response vs DMSO in assay [2] and in assay [4] were 106% (inactive) and 89.4% (inactive), respectively. The percent response of DMSO control in assay [3] is 112% (inactive). Besides, in assay [5], the GFP response, % of DMSO was 96.2% (inactive). Besides, the double positive events in [6] came out at 65%. In assay [6], the vesicle binding response was 236% (inactive). The inhibition was 13% (inactive) in assay [7], 3.46% (inactive) in assay [11] and 9% (inactive) in [15]. For the same compound, in assay [8], the superoxide response (% of plate) is 92.1% (inactive). Besides, the aptamer binding inhibition in assay [9] was 3% (inactive). For the same compound, the response is -6.36% (inactive) in assay [10] and -0.08% (inactive) in [12]. The binding (% of control) in [13] was 95.1% (inactive). Besides, the efflux inhibition (fraction of control) in [14] was -0.07 (inactive). Besides, the differentiation response in assay [16] is 7.09% (inactive).
On to `CC1(c2ccccc2)CC(C)(C)N2C(=O)C(=O)c3cccc1c32` (stereo not given), for which, in [1], the percent of DMSO control GFP is 108% (inactive). The GFP response vs DMSO in assay [2] is 97.4% (inactive); in [4] it was 81.1% (inactive). Also, the percent response of DMSO control in [3] is 99.6% (inactive). Further, the GFP response, % of DMSO in assay [5] is 95.7% (inactive). In addition, the double positive events in assay [6] came out at 60.1%. Moreover, the vesicle binding response in [6] is 148% (inactive). The inhibition in assay [7] was -7.25% (inactive); in assay [11], 0.89% (inactive); in assay [15] it was 5% (inactive). Besides, the superoxide response (% of plate) in assay [8] is 109% (inactive). The aptamer binding inhibition in assay [9] was 4% (inactive). Moreover, the response in assay [10] was 20.4% (inactive); in assay [12], 3.44% (inactive). The binding (% of control) in assay [13] is 98.7% (inactive). The efflux inhibition (fraction of control) in [14] was 0.15 (inactive). Besides, the differentiation response in [16] was 0.8% (inactive).
As to `CC(C)CC(NC(=O)CNC(=O)C1O[C@@H]2OC(C)(C)O[C@@H]2[C@H]2OC(C)(C)O[C@@H]12)C(=O)O` (stereo not given in full), the percent of DMSO control GFP in assay [1] was 101% (inactive). For the same compound, the results for the GFP response vs DMSO in assay [2] and in [4] were 104% (inactive) and 99.9% (inactive), respectively. In assay [3], the percent response of DMSO control was 102% (inactive). Besides, the GFP response, % of DMSO in assay [5] was 102% (inactive). Also, the double positive events in [6] was 62.4%. Also, the vesicle binding response in assay [6] was 214% (inactive). The results for the inhibition in assay [7], in assay [11] and in assay [15] were -46.1% (inactive), 9.78% (inactive) and -3% (inactive), respectively. For the same compound, in assay [8], the superoxide response (% of plate) was 97.8% (inactive). In addition, the aptamer binding inhibition in assay [9] is -1% (inactive). Further, the values for the response in [10] and in assay [12] were -1.33% (inactive) and -1.96% (inactive), respectively. Further, the binding (% of control) in assay [13] is 96.9% (inactive). Besides, the efflux inhibition (fraction of control) in [14] is -0.04 (inactive). Moreover, the differentiation response in [16] was 12.9% (inactive).

A word on the inhibition: it is the relative decrease from the control value, in per cent.
